In PubChem BioAssay (NCI):
“And” between values parts separate entries of the source, which are not always exact repeats. Equal entries are not always repeated. The panel holds about 83,000 compounds, 20% with a hit somewhere; the sample as a whole holds those more often.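 Activity criterion: percent growth below 10, measured after cells in 96-well plates were exposed to a single compound concentration for 48 hours.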 The source made the active and inactive calls.

Legend:
Assay in all cases: NCI-60 one-dose screen, 48 h (100 = growth as untreated, 0 = no growth, -100 = all killed)
Conditions in all cases: 10 µM unless noted
NCI-H23 lung = system: NCI-H23 lung
NCI-H226 lung = system: NCI-H226 lung
NCI-H322M lung = system: NCI-H322M lung
HOP-62 NSCLC = system: HOP-62 NSCLC
NCI-H460 lung = system: NCI-H460 lung
HOP-92 NSCLC = system: HOP-92 NSCLC
A549/ATCC NSCLC = system: A549/ATCC NSCLC
786-0 renal = system: 786-0 renal
COLO 205 colon = system: COLO 205 colon
DU-145 prostate = system: DU-145 prostate
K-562 leukemia = system: K-562 leukemia
MALME-3M melanoma = system: MALME-3M melanoma
MDA-MB-231 breast = system: MDA-MB-231 breast
RXF 393 renal = system: RXF 393 renal
SF-268 CNS = system: SF-268 CNS
SF-295 CNS = system: SF-295 CNS
SF-539 CNS = system: SF-539 CNS
UACC-257 melanoma = system: UACC-257 melanoma
M14 melanoma = system: M14 melanoma
NCI-H522 lung = system: NCI-H522 lung

| Compound | growth (NCI-H23 lung) | growth (NCI-H226 lung) | growth (NCI-H322M lung) | growth (HOP-62 NSCLC) | growth (NCI-H460 lung) | growth (HOP-92 NSCLC) | growth (A549/ATCC NSCLC) | growth (786-0 renal) | growth (COLO 205 colon) | growth (DU-145 prostate) | growth (K-562 leukemia) | growth (MALME-3M melanoma) | growth (MDA-MB-231 breast) | growth (RXF 393 renal) | growth (SF-268 CNS) | growth (SF-295 CNS) | growth (SF-539 CNS) | growth (UACC-257 melanoma) | growth (M14 melanoma) | growth (NCI-H522 lung) |
| --- | --- | --- | --- | --- | --- | --- | --- | --- | --- | --- | --- | --- | --- | --- | --- | --- | --- | --- | --- | --- |
| Cc1cc(O)c(C(C)C)cc1N=O | 95.4% (inactive) and 111% (inactive) | 99.6% (inactive) and 108% (inactive) | 115% (inactive) and 104% (inactive) | 103% (inactive) and 99.4% (inactive) | 115% (inactive) | 79.7% (inactive) | 106% (inactive) and 99.9% (inactive) | 98.6% (inactive) and 103% (inactive) | 106% (inactive) and 112% (inactive) | 108% (inactive) and 104% (inactive) | 99.6% (inactive) | 113% (inactive) and 108% (inactive) | 83.3% (inactive) and 100% (inactive) | 112% (inactive) and 113% (inactive) | 99.7% (inactive) and 96.1% (inactive) | 98.8% (inactive) and 121% (inactive) | 98.7% (inactive) and 101% (inactive) | 103% (inactive) and 97.1% (inactive) | 104% (inactive) | – |
| COc1ccc(S(=O)(=O)c2ccc(F)cc2)cc1 | 102% (inactive) | 97.1% (inactive) | 117% (inactive) | 109% (inactive) | 114% (inactive) | 92.7% (inactive) | 82.4% (inactive) | 103% (inactive) | 113% (inactive) | 113% (inactive) | 115% (inactive) | 93% (inactive) | 94.2% (inactive) | 138% (inactive) | 101% (inactive) | 116% (inactive) | 111% (inactive) | 93.8% (inactive) | 101% (inactive) | – |
| COc1ccc2oc3cc(NCCN(C)C)ccc3c(=O)c2c1 | 112% (inactive) and 83% (inactive) | 109% (inactive) and 102% (inactive) | 76.5% (inactive) | 88.2% (inactive) and 54.1% (inactive) | 97.7% (inactive) and 61.7% (inactive) | 88.2% (inactive) and 82.1% (inactive) | 95.2% (inactive) and 73.8% (inactive) | 103% (inactive) and 76.9% (inactive) | 84.3% (inactive) and 47.7% (inactive) | 108% (inactive) and 76.6% (inactive) | 66.7% (inactive) and 43.2% (inactive) | 94.8% (inactive) and 81.7% (inactive) | 83.5% (inactive) and 73.6% (inactive) | 107% (inactive) and 92.5% (inactive) | 104% (inactive) and 82.7% (inactive) | 54.7% (inactive) and 72.1% (inactive) | 80.7% (inactive) and 84.2% (inactive) | 86.9% (inactive) | 96.5% (inactive) and 76.7% (inactive) | – |
| CCCC(=O)Oc1ccc(CC)cc1 | 96.5% (inactive) | 110% (inactive) | 106% (inactive) | 98.9% (inactive) | 105% (inactive) | 115% (inactive) | 101% (inactive) | 99.7% (inactive) | 104% (inactive) | 109% (inactive) | 96.7% (inactive) | 104% (inactive) | 111% (inactive) | 117% (inactive) | 96.9% (inactive) | 98.5% (inactive) | 101% (inactive) | 94.2% (inactive) | 99% (inactive) | – |
| O=C(O)c1cc(=O)[nH]c(=O)[nH]1 | 104% (inactive) and 4.68% (active) | 102% (inactive) and 95% (inactive) | 89.8% (inactive) and 97.5% (inactive) | 115% (inactive) and 107% (inactive) | 111% (inactive) and 91.4% (inactive) | – | 98.3% (inactive) | 96.5% (inactive) and 103% (inactive) | 99.6% (inactive) and 89.3% (inactive) | 116% (inactive) and 104% (inactive) | 106% (inactive) and 115% (inactive) | 89.1% (inactive) and 116% (inactive) | 97.2% (inactive) and 96.3% (inactive) | 118% (inactive) | 112% (inactive) and 100% (inactive) | 101% (inactive) and 124% (inactive) | 104% (inactive) and 80.5% (inactive) | 103% (inactive) | 102% (inactive) and 111% (inactive) | 89.7% (inactive) and 18.9% (inactive) |
| COc1cc([C@@H]2c3cc4c(cc3[C@H](O)[C@H]3COC(=O)[C@@H]23)OCO4)cc(OC)c1OC | 12.2% (inactive) and 13.6% (inactive) | 51.8% (inactive) and 45.6% (inactive) | 38.9% (inactive) and 23.5% (inactive) | 15.7% (inactive) | 4.7% (active) and -1.68% (active) | 37.5% (inactive) and -7.61% (active) | 12.3% (inactive) and 21.2% (inactive) | 44.1% (inactive) and -74.9% (active) | -45.7% (active) and -74.4% (active) | 27.1% (inactive) and -27.4% (active) | 8.28% (active) and 25.4% (inactive) | 7.77% (active) and 69.7% (inactive) | 36.9% (inactive) and 17.5% (inactive) | 39.6% (inactive) and 28.2% (inactive) | 27.1% (inactive) and 24.4% (inactive) | 34.1% (inactive) and -22.3% (active) | -30.4% (active) and -4.79% (active) | 18.6% (inactive) and 57.2% (inactive) | 9.16% (active) and -73.8% (active) | – |
| Nc1ccc(O)c(C(=O)O)c1 | 92.7% (inactive) and 105% (inactive) and 94.2% (inactive) | 95.4% (inactive) and 92.4% (inactive) and 116% (inactive) | 131% (inactive) and 106% (inactive) and 99.2% (inactive) | 92.5% (inactive) and 103% (inactive) and 90.9% (inactive) | 103% (inactive) and 101% (inactive) and 116% (inactive) | 104% (inactive) and 105% (inactive) | 105% (inactive) and 97% (inactive) | 98.9% (inactive) and 101% (inactive) and 94.7% (inactive) | 107% (inactive) and 134% (inactive) | 105% (inactive) and 128% (inactive) | 92.9% (inactive) and 74.2% (inactive) | 109% (inactive) and 116% (inactive) | 84.3% (inactive) and 91.9% (inactive) and 109% (inactive) | 92.4% (inactive) and 115% (inactive) and 127% (inactive) | 89.5% (inactive) and 104% (inactive) and 110% (inactive) | 109% (inactive) and 107% (inactive) and 113% (inactive) | 102% (inactive) and 103% (inactive) and 114% (inactive) | 109% (inactive) and 110% (inactive) | 93.8% (inactive) and 104% (inactive) and 95.1% (inactive) | – |
| CC1NC(C)c2ccc3ccccc3c2O1 (centres undefined) | 102% (inactive) | 102% (inactive) | 106% (inactive) | 108% (inactive) | 108% (inactive) | 101% (inactive) | 106% (inactive) | 104% (inactive) | 121% (inactive) | 104% (inactive) | 104% (inactive) | 119% (inactive) | 110% (inactive) | 120% (inactive) | 101% (inactive) | 116% (inactive) | 102% (inactive) | 99.4% (inactive) | 92.5% (inactive) | – |
| C(#CCN1CCOCC1)CCCN1CCOCC1 | 109% (inactive) and 105% (inactive) | 100% (inactive) and 115% (inactive) | 119% (inactive) and 99% (inactive) | 93.5% (inactive) and 99.9% (inactive) | 114% (inactive) and 111% (inactive) | – | 105% (inactive) and 100% (inactive) | 110% (inactive) and 100% (inactive) | 105% (inactive) and 104% (inactive) | 109% (inactive) and 117% (inactive) | 114% (inactive) and 113% (inactive) | 117% (inactive) and 88.9% (inactive) | 96.7% (inactive) and 106% (inactive) | 110% (inactive) and 119% (inactive) | 105% (inactive) and 104% (inactive) | 113% (inactive) and 106% (inactive) | 104% (inactive) and 91.7% (inactive) | 97.5% (inactive) and 101% (inactive) | – | – |
